Reference: PubChem BioAssay (Tox21)
Results filed as inconclusive are left out. A call without a number means that no potency is given here. Unmarked numbers belong to inactive results. Activity calls are given as the source filed them. The call rests on the fitted dose curve; in most records, active means well fitted cell-killing curve with a large enough effect in the repeat runs; inconclusive means weak or mixed curves, or effect the other way; inactive means flat fitted curve, though single readings scatter.

test: qHTS RealTime-Glo MT Cell Viability Assay in HEK293 cells - 0 hour (AID 1224880); settings: RealTime-Glo luminescence; series mostly up to 76.8 µM; activity change, negative = cytotoxicity: at the top concentration; further: top concentration of the series differs between compounds; nearly all actives have a fitted effect of over 45% in size
Text: U.S. Tox21 Program National Center for Advancing Translational Sciences [NCATS] NIH Chemical Genomics Center [NCGC] U.S. Environmental Protection Agency [EPA] National Institutes of Environmental Health Sciences [NIEHS] National Toxicology Program [NTP] U.S. Food and Drug Administration [FDA] Tox21 Assay Overview: Measure of cell viability is critical in the cell-base assay. Analysis of cell viability is necessary for the characterization of cell responses to cytotoxic drugs and environmental stress. A RealTime-Glo MT Cell Viability Assay to monitor cell viability in real time of continues cell culture during 40 hours of compound treatment was used to screen Tox21 10K library compounds in Hek293 cells. The RealTime-Glo MT Cell Viability Assay is a nonlytic, homogeneous, bioluminescent method to measure cell viability in real time using a simple, plate-based method. The assay involves adding NanoLuc luciferase and a cell-permeant prosubstrate to cells in culture. Viable cells reduce the proprietary prosubstrate to generate a substrate for NanoLuc luciferase. This substrate diffuses from cells into the surrounding culture medium, where it is rapidly used by the NanoLuc Enzyme to produce a luminescent signal. The signal correlates with the number of viable cells, making the assay well suited for cytotoxicity studies.
Tox21 Assay Protocol Summary: The mixture of Hek293 cell suspension and reagents were dispensed at 600cells/6 ul/well in 1536-well tissue culture treated black solid bottom plates using a Multidrop dispenser. After the assay plates were incubated at a 37 C/5% CO2 incubator for 5 hours, 23 nL of compounds dissolved in DMSO, positive and negative controls was transferred to the assay plate by a pintool work station. The plates were incubated at 37 C for 40 hours. The luminescence intensity were measured at 0h, 8h, 16h, 24h, 32h and 40h time points using ViewLux plate reader during compound treatment.

Compound | Potency | activity change, negative = cytotoxicity
COC(=O)CCC(=O)OC | inactive | –
O=C(/C=C/C=C/c1ccc2c(c1)OCO2)N1CCCCC1 | inactive | –
Nc1ncn([C@@H]2O[C@H](CO)[C@@H](O)[C@H]2O)c(=O)n1 | inactive | –
CC(=O)Oc1ccccc1C(=O)Nc1ncc([N+](=O)[O-])s1 | inactive | –
C=CC(C)(CCC=C(C)C)OC(C)=O (stereo not given) | inactive | –
O=C1c2cccc(O)c2C(=O)c2c(O)cccc21 | – | -2.21% [at 35.3 µM]
c1ccc2c(c1)Oc1ccccc1S2 | inactive | –
O=CCc1ccccc1 | inactive | –
COC(=O)c1ccccc1 | inactive | –
COc1ccc(OC)c(C(O)CNC(=O)CN)c1 (stereo not given) | inactive | –
Cc1c(C(N)=O)cc([N+](=O)[O-])cc1[N+](=O)[O-] | inactive | –
CCCCC(CC)COC(=O)c1ccc(N(C)C)cc1 (stereo not given) | inactive | –
c1cc(-c2ccncc2)ccn1 | inactive | –
Cc1cccc([N+](=O)[O-])c1C | inactive | –
Cc1ccc(C)c(O)c1C | inactive | –
O=P(O)(O)O | inactive | –
O=C(Nc1ccc([N+](=O)[O-])cc1Cl)c1cc(Cl)ccc1O | inactive | –
O=C(OCc1ccccc1)c1ccccc1O | inactive | –
CCC(C)CO (stereo not given) | inactive | –
Cc1cccc(N(C)C(=S)Oc2ccc3ccccc3c2)c1 | inactive | –

Compound | Potency | activity change, negative = cytotoxicity
Cn1cnc([N+](=O)[O-])c1Sc1ncnc2nc[nH]c12 | inactive | –
O=C(c1ccc(OCCN2CCCCC2)cc1)c1c(-c2ccc(O)cc2)sc2cc(O)ccc12 | inactive | –
CCCCCCCCCC(=O)OC | inactive | –
CC(C)OC(=O)C(C)(C)Oc1ccc(C(=O)c2ccc(Cl)cc2)cc1 | inactive | –
S=C(NC1CCCCC1)NC1CCCCC1 | inactive | –
OC1CCCCCCCCCCC1 | inactive | –
Nc1ccc(Nc2ccccc2)cc1 | inactive | –
CCCc1c(OCCCCc2nn[nH]n2)ccc(C(C)=O)c1O | inactive | –
CCC(C)OC(=O)c1ccc(O)cc1 (stereo not given) | inactive | –
CCC(C)c1ccccc1O (stereo not given) | inactive | –
CC(C)Oc1ccc2c(=O)c(-c3ccccc3)coc2c1 | inactive | –
Nc1ccc(Cl)cc1Cl | inactive | –
CN(C)c1nc(N(C)C)nc(N(C)C)n1 | inactive | –
CC1=CC2C3CC(C=C3C)C2C1 (stereo not given) | – | -14%
CCCC(=O)O | inactive | –
Cc1cccc(C(=O)O)c1 | inactive | –
Nc1ncnc2nc[nH]c12 | inactive | –
Cc1[nH]c(=O)c(C#N)cc1-c1ccncc1 | inactive | –
O=C(c1ccccc1)c1ccc(O)cc1O | inactive | –
c1ccc(Nc2ccccc2)cc1 | inactive | –
